# Source: publication PMC11062922 (Nature Chemical Biology, 2023)
# Where two headings read alike, the source gives them in different places.
# What was measured:
# Parameters in all cases: species or system human, MV4-11 + K-562 + COLO205 + SK-N-BE2 + OVCAR-8
# [1] = test system: AKT2; conditions: read-out: apparent Kd, n = 1
# [2] = test system: CDK16; conditions: read-out: apparent Kd; compound concentrations:100 nM and 1000 nM (sheet 'Samples'); n = 1
# [3] = test system: CDK17; conditions: read-out: apparent Kd; compound concentrations:100 nM and 1000 nM (sheet 'Samples'); n = 1
# [4] = test system: CDKL5; conditions: read-out: apparent Kd; compound concentrations:100 nM and 1000 nM (sheet 'Samples'); n = 1
# [5] = test system: T1, DJA1; conditions: read-out: apparent Kd; compound concentrations:100 nM and 1000 nM (sheet 'Samples'); n = 1
# T1 construct: gene DNAJA1
# [6] = test system: GSK3A; conditions: read-out: apparent Kd; compound concentrations:100 nM and 1000 nM (sheet 'Samples'); n = 1
# [7] = test system: GSK3B; conditions: read-out: apparent Kd; compound concentrations:100 nM and 1000 nM (sheet 'Samples'); n = 1
# [8] = test system: JAK2; conditions: read-out: apparent Kd; compound concentrations:100 nM and 1000 nM (sheet 'Samples'); n = 1
# [9] = test system: MAPK14; conditions: read-out: apparent Kd; compound concentrations:100 nM and 1000 nM (sheet 'Samples'); n = 1
# [10] = test system: PIK3CA; conditions: read-out: apparent Kd; compound concentrations:100 nM and 1000 nM (sheet 'Samples'); n = 1
# [11] = test system: PIK3CD; conditions: read-out: apparent Kd; compound concentrations:100 nM and 1000 nM (sheet 'Samples'); n = 1
# [12] = test system: RPS6KA6; conditions: read-out: apparent Kd; compound concentrations:100 nM and 1000 nM (sheet 'Samples'); n = 1
# [13] = test system: CDK6; conditions: read-out: apparent Kd, compound concentrations: 100 nM and 1000 nM (sheet 'Samples'), n = 1
# [14] = test system: EGFR; conditions: read-out: apparent Kd; compound concentrations: 100 nM and 1000 nM (sheet 'Samples'), CATDS: 0.20286097232099201; n = 1
# [15] = test system: MAP2K2; conditions: read-out: apparent Kd, n = 1
# [16] = test system: NQO1; conditions: read-out: apparent Kd, n = 1
# [17] = test system: PYGL; conditions: read-out: apparent Kd; compound concentrations: 100 nM and 1000 nM (sheet 'Samples'), CATDS: 0.12425140919606401; n = 1
# [18] = test system: RIPK2; conditions: read-out: apparent Kd; compound concentrations: 100 nM and 1000 nM (sheet 'Samples'), CATDS: 0.17953871866569099; n = 1
# [19] = test system: AGK; conditions: read-out: apparent Kd; compound concentrations: 100 nM and 1000 nM (sheet 'Samples'), CATDS: 0.48685778986675599; n = 1
# [20] = test system: TP53RK; conditions: read-out: apparent Kd, n = 1
# [21] = test system: AKT1; conditions: read-out: apparent Kd, n = 1
# [22] = test system: AKT3; conditions: read-out: apparent Kd; compound concentrations:100 nM and 1000 nM (sheet 'Samples'); n = 1
# [23] = test system: DDX3X;DDX3Y; conditions: read-out: apparent Kd; compound concentrations:100 nM and 1000 nM (sheet 'Samples'); n = 1
# [24] = test system: RIOK2; conditions: read-out: apparent Kd; compound concentrations:100 nM and 1000 nM (sheet 'Samples'); n = 1
# [25] = test system: HCK; conditions: read-out: apparent Kd; compound concentrations:100 nM and 1000 nM (sheet 'Samples'); n = 1
# [26] = test system: RET; conditions: read-out: apparent Kd; compound concentrations:100 nM and 1000 nM (sheet 'Samples'); n = 1
# [27] = test system: YES1; conditions: read-out: apparent Kd; compound concentrations:100 nM and 1000 nM (sheet 'Samples'); n = 1
# [28] = test system: CDK10; conditions: read-out: apparent Kd; compound concentrations: 100 nM and 1000 nM (sheet 'Samples'), CATDS: 0.51704029448555699; n = 1
# [29] = compound concentrations:100 nM and 1000 nM (sheet 'Samples')
smiles,measurement,setting,value
CN1CCC(C(=O)Nc2n[nH]c3nnc(-c4ccccc4)cc23)CC1.Cl [SB-678557-A],potency estimated from few doses,[1]; [29],2390 nM
same,potency estimated from few doses,[2],1070 nM
same,potency estimated from few doses,[3],1910 nM
same,potency estimated from few doses,[4],75.2 nM
same,potency estimated from few doses,[5],1840 nM
same,potency estimated from few doses,[6],3.32 nM
same,potency estimated from few doses,[7],8.23 nM
same,potency estimated from few doses,[8],721 nM
same,potency estimated from few doses,[9],1690 nM
same,potency estimated from few doses,[10],183 nM
same,potency estimated from few doses,[11],173 nM
same,potency estimated from few doses,[12],1150 nM
Cn1cncc1-c1ccc2ncnc(Nc3ccc(OCc4ccccc4)cc3)c2c1 [GW320571X],potency estimated from few doses,"[1]; compound concentrations: 100 nM and 1000 nM (sheet 'Samples'), CATDS: 0.134297871058083",1180 nM
same,potency estimated from few doses,[13]; CATDS: 0.111886140460168,1880 nM
same,potency estimated from few doses,[14],545 nM
same,potency estimated from few doses,"[15]; compound concentrations: 100 nM and 1000 nM (sheet 'Samples'), CATDS: 0.118156666202673",1610 nM
same,potency estimated from few doses,"[16]; compound concentrations: 100 nM and 1000 nM (sheet 'Samples'), CATDS: 0.17840078958021699",676 nM
same,potency estimated from few doses,[17],1420 nM
same,potency estimated from few doses,[18],668 nM
COC[C@@H](C)N[C@H]1CC[C@H](Nc2cc(-c3cccc(NCC4(C#N)CCOCC4)n3)c(Cl)cn2)CC1 [NVP-2],potency estimated from few doses,[19],2370 nM
same,potency estimated from few doses,"[20]; compound concentrations: 100 nM and 1000 nM (sheet 'Samples'), CATDS: 0.51387141429952199",2130 nM
COc1cccc(C2=C(Nc3cccc(O)c3)C(=O)NC2=O)c1 [SB-390771],potency estimated from few doses,[21]; [29],2060 nM
same,potency estimated from few doses,[22],1930 nM
same,potency estimated from few doses,[23],2110 nM
same,potency estimated from few doses,[24],2460 nM
C=CC(=O)Nc1cc(-c2nn(C3CCC(N4CCN(C(C)=O)CC4)CC3)c3ncnc(N)c23)ccc1Oc1ccccc1 (stereo not shown) [TX-85-1],potency estimated from few doses,[21]; [29],2280 nM
same,potency estimated from few doses,[1]; [29],2250 nM
same,potency estimated from few doses,[25],799 nM
same,potency estimated from few doses,[15]; [29],1550 nM
same,potency estimated from few doses,[16]; [29],1480 nM
same,potency estimated from few doses,[26],712 nM
same,potency estimated from few doses,[20]; [29],1620 nM
same,potency estimated from few doses,[27],918 nM
Cc1cc(Cl)cc2c1NC(=O)C2=NNc1ccc(S(N)(=O)=O)cc1 [GW279320X],potency estimated from few doses,"[21]; compound concentrations: 100 nM and 1000 nM (sheet 'Samples'), CATDS: 0.213173393679812",1720 nM
same,potency estimated from few doses,"[1]; compound concentrations: 100 nM and 1000 nM (sheet 'Samples'), CATDS: 0.21750959040308801",1630 nM
same,potency estimated from few doses,[28],316 nM
same,potency estimated from few doses,[13]; CATDS: 0.20931890266427899,1810 nM
